Records with an inconclusive call do not appear. Active and inactive are the calls of the source. The call rests on the fitted dose curve; in most records, active means well fitted cell-killing curve with a large enough effect; inconclusive means small, poorly fitted or top-dose-only effect, or effect the other way; inactive means no such curve, though single readings can be large or run the other way. Non-standard residues stand in square brackets, D forms with d. Residues, ends and D or L forms follow the SMILES beside them. *: point of attachment. Nva = CCC[C@H](N)C(=O)O; Cbz = O=C(OCc1ccccc1)*
Potency means the concentration at half of the fitted maximal effect.

A short description of the experiment: qHTS of pediatric cancer cell lines to identify multiple opportunities for drug repurposing: Confirmatory screen for NB-EBc1 cells (AID 1347115).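 Further: cells exposed to compound for 48 h before the viability read; nearly all actives have a fitted effect of over 45% in size.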 The note with it: NB-EBc1 neuroblastoma cells, viability (cytotoxicity); series mostly up to 45.9 µM. From the text: Drug repurposing or repositioning has been offered as a strategy for drug development in oncology programs. This approach has special potential for childhood cancers and other rare or orphan diseases, where the expected return on new drug development has been a disincentive to pharmaceuticals.
In this project we exploit the poly-pharmacology of drugs to discover new indications via phenotypic screening of a panel of 19 well-characterized cell lines derived from solid tumors seen in children and adolescents. The goal is to identify approved drugs with previously unrecognized anticancer properties that has the potential to reveal new mechanisms and biological processes involved in carcinogenesis or drug resistance. We employed a titration-based paradigm (quantitative high-throughput screening or qHTS), where all compounds were tested at multiple concentrations for their effect on cell viability. Concentration-response curves (CRCs) were derived directly from the primary screen, and both potency and efficacy values were used to identify compounds with robust bioactivity profiles. We screened the NIH Chemical Genomics Center (NCGC) Pharmaceutical Collection (NPC) and Mechanism Interrogation Plate (MIPE) small molecule collections of approved and investigational compounds against these cell lines; and measured metabolically active cells after 48 hours of compound treatment as a proxy for cell viability.
Assay Submitter: Nathalia J. Martinez, National Center for Advancing Translational Sciences, National Institutes of Health, Rockville, MD, USA; email: natalia.martinez@nih.gov
[1] Shen, M et al. Quantitative high-throughput phenotypic screening of pediatric cancer cell lines identifies multiple opportunities for drug repurposing. Oncotarget 2017 Dec 19;9(4):4758-4772. PMID 29435139.
The cells were obtained from University of North Carolina (UNC), Pediatric Preclinical Testing Program (PPT), and Coriell Institute (CI).
qHTS cell viability assay:
Cells were assayed in growth media at a density of 500-1,000 cells/well. Five microliters of cells were dispensed into 1,536-well, white, solid-bottom, TC-treated plates (Greiner Bio One) using a multidrop dispenser and incubated at 37 degrees C, 5% CO2, under a humidified atmosphere for 5 hours. Twenty-three nanoliters of compounds and controls (neutral control DMSO or positive control bortezomib at final concentration of 2.3 µM) were subsequently transferred by Kalypsys pintool. For primary screens, the MIPE collection was tested at 11-point dilutions (final concentrations range from 0.78 nM to 46 µM) and the NPC collection at 8-point dilutions (final concentrations range from 0.59 nM to 46 µM). Compounds tested in follow-up screens were assayed at 11-point dilutions. Cells were incubated for 48 hours, followed by addition of 3 µL of CellTiter-Glo (Promega). After a 15 min incubation at room temperature, samples were analyzed for luminescence intensity using a ViewLux High-throughput CCD imager equipped with clear filters.
(In general: Quantitative high-throughput screening tests each substance at several concentrations.)
Take `CC[C@@]1([C@@H]2O[C@@H]([C@H]3O[C@@](O)(CO)[C@H](C)C[C@H]3C)C[C@H]2C)CC[C@H]([C@]2(C)CC[C@]3(C[C@H](O)[C@@H](C)[C@@H]([C@@H](C)[C@@H](OC)[C@H](C)C(=O)O)O3)O2)O1`: the Potency is 1.62 µM (active).
Next, `COc1ccc(C=Cc2cc(OC)c(OC)c(OC)c2)cc1NC(=O)[C@H](N)CO`: 0.0522 µM (active); `O=C(C=CC=Cc1ccc2c(c1)OCO2)N1CCCCC1`: “inactive”.
As to `CC(=O)SCC(Cc1ccccc1)C(=O)NCC(=O)OCc1ccccc1` (stereo not given), the Potency result was “inactive”.
Next, `CC(C)C[C@H](NC(=O)[C@@H](NC(=O)c1cccc(-c2ccccc2)n1)[C@@H](C)O)B(O)O`: 0.0585 µM (active).
Next, `C[N+](C)([O-])CCNc1ccc(NCC[N+](C)(C)[O-])c2c1C(=O)c1c(O)ccc(O)c1C2=O`: “inactive”.
Next, `O=C1NC(=O)C(=Cc2ccc3nccc(-c4ccncc4)c3c2)S1`: “inactive”.
`CCC(C=C[C@@H]1OC(=O)C=C[C@H]1C)=C[C@H](C)CC=CC(C)=C[C@@H](C)C(=O)[C@@H](C)[C@H](O)[C@@H](C)CC(C)=CC(=O)O`: the Potency is 0.0361 µM (active).
Next, `C=CCNC1=C2C[C@@H](C)C[C@H](OC)[C@@H](O)[C@@H](C)C=C(C)[C@H](OC(N)=O)[C@@H](OC)C=CC=C(C)C(=O)NC(=CC1=O)C2=O`: 7.37 µM (active); `COc1cc([C@@H]2c3cc4c(cc3[C@H](O)[C@H]3COC(=O)[C@@H]23)OCO4)cc(OC)c1OC`: 3.29 µM (active).
Under `CN(CC(=O)N(Cc1ccc(C2CCCCC2)cc1)c1ccc(C(=O)O)c(O)c1)S(=O)(=O)c1c(F)c(F)c(F)c(F)c1F` stands “inactive”; under `CC(C)N1[N]C(=C2C=c3cc(O)ccc3=N2)c2c(N)ncnc21`, 4.14 µM (active); under `CC(=O)NCC(=O)N1[C@H]2CC[C@H]1c1cc(Nc3ncc(C(F)(F)F)c(NC4CCC4)n3)ccc12`, 9.27 µM (active).
Under `CN[C@H]1[C@@H](O)[C@@H]2O[C@@H]3O[C@H](C)CC(=O)[C@]3(O)O[C@@H]2[C@@H](NC)[C@H]1O` stands “inactive”; under `COC(=O)[C@@H]1[C@H]2C[C@@H]3c4[nH]c5ccccc5c4CCN3C[C@@H]2CC[C@@H]1O`, “inactive”; under `C=CC(=O)Nc1ccc2ncnc(Nc3ccc(OCc4cccc(F)c4)c(Cl)c3)c2c1`, 20.8 µM (active).
Turning to `CN(C)c1ccc(C(=O)NCCCCCCC(=O)NO)cc1`, the Potency was 2.33 µM (active).
On to `CC1(C)O[C@@H]2C[C@H]3[C@@H]4CCC5=CC(=O)C=C[C@]5(C)[C@@H]4[C@@H](O)C[C@]3(C)[C@]2(C(=O)CO)O1`, for which the Potency entry was “inactive”.
Next, `CC[C@]12C=CCN3CC[C@@]4(c5cc([C@@]6(C(=O)OC)C[C@H]7C[C@@H](C(C)(F)F)CN(Cc8c6[nH]c6ccccc86)C7)c(OC)cc5N(C)[C@H]4[C@@](O)(C(=O)OC)[C@H]1OC(C)=O)[C@@H]32`: “inactive”; `O=C(Nc1cc2cc[nH]c2cn1)c1ccccc1`: 16.5 µM (active); `CC(C)C[C@@H](C=O)NC(=O)[C@H](CC(C)C)NC(=O)[C@H](CC(C)C)NC(=O)OCc1ccccc1` (Cbz-Leu-Leu-Leu-aldehyde): 1.47 µM (active).
Next, `N#CNC(=NCCCCCCOc1ccc(Cl)cc1)Nc1ccncc1`: 0.0414 µM (active); `C=CC(=O)Nc1cccc(Nc2nc(NC3CCC(N(C)C)CC3)nc3c2ncn3C(C)C)c1` (stereo not given): 7.37 µM (active).
Next, `CC(C=CC(=O)NO)=C[C@@H](C)C(=O)c1ccc(N(C)C)cc1`: 0.585 µM (active).
Regarding `O=C(O)C[C@H](O)C[C@H](O)C=Cc1c(C2CC2)nc2ccccc2c1-c1ccc(F)cc1`, the Potency entry is “inactive”.
Under `N#Cc1c(C2CCNCC2)cc(-c2c(O)cccc2OCC2CC2)nc1N` stands “inactive”.
As for `COC[C@H](NC(=O)c1cnc(C)s1)C(=O)N[C@@H](COC)C(=O)N[C@@H](Cc1ccccc1)C(=O)[C@@]1(C)CO1`, the Potency was 0.208 µM (active).
Under `CCC[C@@H](C=O)NC(=O)[C@H](CC(C)C)NC(=O)[C@H](CC(C)C)NC(=O)OCc1ccccc1` (Cbz-Leu-Leu-[Nva]-aldehyde) stands 2.33 µM (active); under `Cn1c(Nc2ccc(C(F)(F)F)cc2)nc2cc(Oc3ccnc(-c4ncc(C(F)(F)F)[nH]4)c3)ccc21`, 16.5 µM (active).
Next, `C#CCC(Cc1cnc2nc(N)nc(N)c2n1)c1ccc(C(=O)N[C@@H](CCC(=O)O)C(=O)O)cc1` (stereo not given in full): 0.369 µM (active); `Cc1ccc([N+](=O)[O-])cc1S(=O)(=O)N(C)N=Cc1cnc2ccc(Br)cn12`: 0.293 µM (active); `C[C@@H](Oc1ccc2[nH]nc(C=Cc3cnn(CCO)c3)c2c1)c1c(Cl)cncc1Cl`: 13.1 µM (active).
Next, `CCOC(=O)C1=C(C)NC(=S)NC1c1cccc(O)c1` (stereo not given): “inactive”.
As to `CN[C@@H]1C[C@H]2O[C@@](C)([C@H]1OC)n1c3ccccc3c3c4c(c5c6ccccc6n2c5c31)C(=O)N[C@H]4O`, the Potency is 2.61 µM (active).
Next, `COc1ccc2c(c1OC)C(=O)OC2[C@H]1c2c(cc3c(c2OC)OCO3)CCN1C` (stereo not given in full): “inactive”.
Under `CC(C=CC1=C(C)CCCC1(C)C)=CC=CC(C)=CC(=O)Nc1ccc(O)cc1` stands 13.5 µM (active); under `C=C1C(=CC=C2CCC[C@]3(C)[C@@H]([C@H](C)CCCC(C)(C)O)CC[C@@H]23)C[C@@H](O)C[C@@H]1O`, 2.61 µM (active); under `Cc1nc(NC(=O)N2CCC[C@@H]2C(N)=O)sc1-c1ccnc(C(C)(C)C(F)(F)F)c1`, 16.5 µM (active).
Turning to `CNC(=O)c1ccc(Nc2cc(Nc3ccccc3S(=O)(=O)C(C)C)c3cc[nH]c3n2)nc1`, the Potency was 5.85 µM (active).
Under `CCN(CC)CCNC(=O)c1c(C)[nH]c(C=C2C(=O)Nc3ccc(F)cc32)c1C` stands “inactive”.
